Rows were chosen to be rich in hits. Some 3.3% of all compounds tested hit in one or more screens of this group.
VACV Venus inh – vaccinia inhibition (Venus reporter) | Vaccinia virus Venus reporter expression, fluorescence | Potency, µM (series often up to 36.5 µM), for inactives: at the highest dose activity change, negative = inhibition, actives largely listed as inhibitors | actives 0.46% (n = 330,000) | AID 720580; calls by dose curve; tested in A549 cells; note: nearly all actives have a fitted effect of over 30% in size
HCV inhibitor – HCV inhibition | Huh7.5.1 HCVcc-Cre infection, luciferase reporter, 44 h | Potency, µM (titrated, usually from 41.8 µM), for the others: at the top dose activity change, negative = inhibition, hits mostly inhibitors | actives 3.4% (n = 340,000); active = well fitted inhibition curve with a large enough effect; inconclusive = small, poorly fitted or top-dose-only effect, or another doubt; inactive = no such curve, though single readings can be large or run the other way
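After 44 h co-culture of compound, cells and HCVcc-Cre (~0.5 moi), substrate is added for 15 min at room temperature and luciferase measured over 15 sec. Cells were seeded at 1,000/well and pre-cultured 4 h.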
VACV mCherry inh – inhibitors of vaccinia virus infection (mCherry reporter signal). Potency, µM (highest dose often 36.5 µM), without a hit: at the top dose activity change, negative = inhibition, usual class: inhibitors. actives 0.63% (n = 310,000). Vaccinia virus mCherry reporter infection, fluorescence. AID 720579; calls by dose curve; tested in A549 cells; note: nearly all actives have a fitted effect of over 35% in size
The depositor's hits bear a star; i = inactive; ? = inconclusive; · = no result given; ! = not confirmed by another sample. % is set by controls: 0 for no effect and ±100 for the full control effect; potency is the fitted concentration of half-maximal effect.

SMILES | VACV Venus inh | HCV inhibitor | VACV mCherry inh
CC#C[C@]1(O)CC[C@H]2[C@@H]3CCC4=CC(=O)CCC4=C3[C@@H](c3ccc(N(C)C)cc3)C[C@@]21C | -14.1% | 35.5µM*! | -5.6%
Cc1cc(C)cc(OCC(=O)N2CCC(c3nc4ccccc4o3)CC2)c1 | -9.9% | · | 2.0%
COc1ccccc1CNS(=O)(=O)c1ccc2c(c1)NC(=O)CC(=O)N2 | -8.1% | · | -8.7%
OC(CNc1ccccc1)COc1ccc(OCC(O)CNc2ccccc2)cc1 (stereo not drawn) | 11.2µM* | ? | ·
CCc1nc(SCC(=O)NC2CCCC2)c2oc3ccccc3c2n1 | -7.7% | -11.7% | -9.1%
CCCCCOc1ccc(Cn2ccnc2)cc1[N+](=O)[O-] | · | 11.2µM* | ·
Cc1ccccc1OCC(=O)OCC(=O)Nc1ncc(Cl)c(C)c1Cl | · | 4.2% | ·
O=C(/C=C/c1ccc(S(=O)(=O)N2CCOCC2)cc1)NC(=S)NCCCn1ccnc1 | ? | 22.4µM* | -16.2%
COC1C(OC(=O)c2ccc(C)[nH]2)C(O)C(Oc2ccc3c(O)c(NC(=O)c4ccc(O)c(CC=C(C)C)c4)c(=O)oc3c2Cl)OC1(C)C (stereo not drawn) | -19.2% | 1.58µM* | -3.0%
COc1ccccc1CNS(=O)(=O)c1cc(CN2C(=O)c3cccnc3C2=O)ccc1OC | · | 6.9% | ·
CCn1c(N2CCN(S(=O)(=O)c3ccccc3C(F)(F)F)CC2)nc2ccccc21 | -25.7% | -25.3% | -25.1%
COc1ccccc1NC(=O)C(C)OC(=O)C1COc2ccccc2O1 (stereo not drawn) | · | -0.8% | ·
Nc1c(Cl)ncnc1N/N=C/c1cccnc1 | 6.5% | 8.9% | -14.0%
Cc1ccc(-n2nc(C)c3c(C)cc(=O)n(CC(=O)Nc4cccc(C)c4C)c32)cc1 | -0.3% | · | -2.9%
CN(C)CCCN(C(=O)c1cc(-c2cccs2)nc2ccccc12)c1nc2c(F)cccc2s1 | -28.0% | 12.3% | ?
COc1ccc(NS(=O)(=O)c2cc(NC(=O)C3CCCO3)ccc2N2CCCC2)cc1 (stereo not drawn) | -2.7% | 11.2% | i
COc1ccc(C(=O)Nc2ncnc3nc[nH]c23)cc1 | -13.8% | · | -9.0%
CC(C)c1ccc(C(=O)Nc2cccc3cccnc23)cc1 | 11.1% | · | 1.8%
CCn1cc(CN2CCC(C(=O)Nc3cccc(-c4cccc(F)c4)c3)CC2)cn1 | -23.6% | 8.91µM* | -6.7%
CCSc1ccc([C@@H]2[C@@H]3C(=O)N(CC)C(=O)[C@@H]3[C@]3(C(=O)OC)CCCCN23)cc1 | -23.3% | 0.708µM* | -14.4%
COc1ccc(-c2csc(N(CCCN(C)C)C(=O)c3ccc(C)cc3)n2)cc1 | ? | 25.1µM* | -11.5%
Cc1cc(C)nc(N(C#N)CCOc2ccccc2)n1 | -16.2% | ? | -17.9%
COc1cc(CNCCc2c[nH]c3ccccc23)cc(OC)c1OC | -8.4% | · | -6.0%
CC(=C/c1ccccc1)/C=N/NC(=O)c1nnn(-c2nonc2N)c1CN1CCC(C)CC1 | -13.1% | ? | -21.0%
COCCC1CCCCN1C(=O)c1cc(COc2ccc(-n3cncn3)cc2)on1 (stereo not drawn) | -20.6% | 10µM* | -20.1%
SMILES | VACV Venus inh | HCV inhibitor | VACV mCherry inh
Cc1ccc2c(CNCc3cccs3)c(C(=O)O)n(Cc3ccc(F)cc3)c2c1 | -15.1% | · | -10.1%
Cc1ncc2c(c1CNS(=O)(=O)N(C)C)CCN(C(=O)/C=C/c1ccccc1)C2 | 13.7% | · | -1.4%
CCN(CC)C(=O)C1=C(C)N(Cc2ccccc2)C(=O)C(CC(=O)NCCN2CCOCC2)C1 (stereo not drawn) | -4.7% | · | -8.4%
CCOC(=O)c1cnc(-n2nc(C)cc2C)nc1NC1CCCCC1 | ? | 5.62µM* | ?
CCOc1ccc(-c2cc(C(=O)NCCOC)[nH]n2)c(C)c1 | -2.7% | · | -7.8%
COC(=O)C1=C(c2ccc(-c3ccccc3)c(F)c2)C[C@@H]2CC[C@H]1N2C(=O)NC1CC1 | -29.0% | 10µM* | -21.0%
Fc1ccc(Nc2nc(-c3ccncc3)nc3ccccc23)cc1F | · | 11.2µM* | ·
Cc1ccc(C(=O)OCC(=O)c2cc(C)n(CC3CCCO3)c2C)cc1 (stereo not drawn) | -15.0% | ? | i
O=[N+]([O-])c1ccc(-c2nc(Cl)c3c(n2)CCCC3)o1 | ? | · | 11.2µM*
CCN(CC)S(=O)(=O)c1cccc(NC(=O)CN2C(=O)NC3(CCOc4ccccc43)C2=O)c1 (stereo not drawn) | -25.6% | -5.0% | ?
COc1cccc(-n2c(-c3cccc(F)c3)nc3c(cnn3-c3ccc(C)cc3)c2=O)c1 | -13.7% | · | -4.8%
Cc1ccc(N)c(C)c1 | -12.1% | -24.2% | i
Cc1cnccc1/C=C/c1ccc(N)cc1 | 13.0% | · | -12.7%
CCCNC(=O)c1ccccc1NC(=O)c1ccc2c(c1)NC(=O)C(C)S2 (stereo not drawn) | · | 4.47µM* | ·
